Results from PubChem BioAssay (NCATS).
Values joined by “and” are separate entries in the source; they are usually repeats but may differ in a detail not shown here. Equal entries are not always repeated. Inconclusive results are not listed. A call without a number means that no potency is given here. The source holds several records for some structures; these can differ, active in one and inactive in another. Active and inactive are the calls of the source. The call rests on the fitted dose curve; in most records, active means well fitted inhibition curve with a large enough effect; inconclusive means small, poorly fitted or top-dose-only effect; inactive means flat fitted curve, though single readings scatter.

tested on: MKL-1; assay: qHTS assay to identify novel small-molecules to repurpose for Merkel cell carcinoma treatment (AID 1296009); conditions: MCC and control cell lines, CellTiter-Glo viability, 72 h; series mostly up to 46 µM; activity change, negative = cytotoxicity: at the top concentration; further: nearly all actives have a fitted effect of over 60% in size
How it was run: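 Cells were incubated with compound for 72 hr at 37 degree celsius before CellTiter-Glo addition. Luminescence was normalized with no-cell wells as full cytotoxicity and DMSO as baseline.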
Potency means the concentration at half of the fitted maximal effect.

Row | Compound | Potency | activity change, negative = cytotoxicity
1 | CC(c1cc2ccccc2s1)N(O)C(N)=O (stereo unspecified) | inactive | 
2 | Cc1ccnc(NS(=O)(=O)c2ccc(NC(=O)Nc3ccc(S(=O)(=O)Nc4nccc(C)n4)cc3)cc2)n1 |  | 1.84% (inactive)
3 | CNC[C@H](O)c1cccc(O)c1 | inactive | 
4 | OC(CCN1CCCCC1)(c1ccccc1)C1CC2C=CC1C2 (stereo unspecified) | inactive | 
5 | O=NN(CCCl)C(=O)NCCCl | inactive | 
6 | O=C(Nc1ccc(F)c(C(F)(F)F)c1)Nc1nnc(-c2ccncc2)s1 |  | -9.47% (inactive)
7 | Cc1c(C)c2c(c(C)c1O)CCC(C)(COc1ccc(CC3SC(=O)NC3=O)cc1)O2 (stereo unspecified) | inactive | 
8 | NC(N)=NC(=O)c1nc(Cl)c(N)nc1N | inactive | 
9 | COc1ccc(CCN2CCN(CCCc3ccccc3)CC2)cc1OC |  | -1.37% (inactive)
10 | O=c1n(CCCN2CCN(c3cccc(Cl)c3)CC2)nc2ccccn12 | inactive | 
11 | Cc1[nH]c(=O)c(C#N)cc1-c1ccncc1 | inactive | 
12 | N=c1nc(N2CCCCC2)cc(N)n1O | inactive | 
13 | CC(C[N+](C)(C)C)OC(N)=O (stereo unspecified) | inactive | 
14 | c1ccc([C@H]2CN3CCSC3=N2)cc1 | inactive | 
15 | CCCCNc1cc(C(=O)O)cc(S(N)(=O)=O)c1Oc1ccccc1 | inactive | 
16 | CCN(CC)CCCC(C)Nc1ccnc2cc(Cl)ccc12 (stereo unspecified) |  | -18.1% [at 16.1 µM] (inactive)
17 | CC(C=CC1=C(C)CCCC1(C)C)=CC=CC(C)=CC(=O)O | inactive | 
18 | Cc1cn[nH]c1 | inactive and 5.9 µM (active) | 
19 | CC(C)OC(=O)C1=CN(C(=O)c2ccc(F)c(F)c2)CC(C)(C)c2c1[nH]c1ccccc21 |  | -14.8% (inactive)
20 | CC(C)NCC(O)COc1ccc(COCCOC(C)C)cc1 (stereo unspecified) | inactive | 
21 | COc1ccc([C@@H]2CC(=O)c3c(O)cc(O[C@@H]4O[C@H](CO[C@@H]5O[C@@H](C)[C@H](O)[C@@H](O)[C@@H]5O)[C@@H](O)[C@H](O)[C@@H]4O)cc3O2)cc1O | inactive | 
